Laboratory results taken from PubChem BioAssay (NCATS).
This is one part of the list. Records with an inconclusive call do not appear. Values without a mark were called inactive. Active and inactive are the calls of the source. Calls follow the shape of the dose curve; as a rule, active = well fitted curve in the direction sought with a large enough effect; inconclusive = small, poorly fitted or top-dose-only effect, or another doubt; inactive = no such curve, though single readings can be large; an effect the other way counts as inactive or inconclusive.

Target: Endonuclease 4 (Escherichia coli (strain K12)) (UniProt P0A6C1)
Test: Counterscreen for APE1 Inhibitors: qHTS Assay for Inhibitors of Endonuclease IV (AID 2565);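 also: plate controls were uninhibited enzyme wells for no effect and no enzyme buffer wells for full effect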
Settings: E. coli Endo IV, fluorogenic AP-site DNA cleavage; series mostly up to 27.1 µM; activity change, negative = inhibition: at the top concentration
In short: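 Read-out: fluorescence rise (ex 525/em 598 nm) from incision of a TAMRA/BHQ-2 double-stranded THF abasic-site substrate (50 nM), measured kinetically; third-minus-first read difference gave reaction progress. Enzyme 2 nM.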

| SMILES | activity change, negative = inhibition [%] |
| --- | --- |
| N#Cc1ccccc1CN1C(=O)S/C(=C/c2cccn2-c2cccc(C(=O)O)c2)C1=O | 14.2 |
| CC(C)(C)C(=O)OCc1nc(-c2ccc(O)c(O)c2)cs1 | 53.7 |
| COc1cc([C@H](Cc2ccccc2)NC(C)=O)oc(=O)c1 | 5.9 |

Target: DNA repair nuclease/redox regulator APEX1 (Homo sapiens) (UniProt P27695)
Test: Confirmation qHTS Assay for Inhibitors of the Human Apurinic/apyrimidinic Endonuclease 1 (APE1) (AID 2572); also: nearly all actives have a fitted effect of over 30% in size; also: potency is read from the fitted curve at half-maximal effect;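 as to activity change, negative = inhibition: fluorescence gain from purified APE1 cutting a TAMRA/BHQ-2 THF abasic duplex; % is scaled to controls: 0 for no effect and ±100 for the full control effect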
Settings: purified APE1, fluorogenic abasic-site DNA cleavage; series mostly up to 57.1 µM; activity change, negative = inhibition: at the top concentration
In short: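 APE1 preincubated 15 min RT with compound; 50 nM TAMRA/BHQ-2 THF-abasic duplex added; kinetic fluorescence, 3 reads at 60 s intervals, Ex 525/Em 598; progress = read 3 minus read 1.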

DNA repair nuclease/redox regulator APEX1 (Homo sapiens), sequence (P27695 whole entry, looked up): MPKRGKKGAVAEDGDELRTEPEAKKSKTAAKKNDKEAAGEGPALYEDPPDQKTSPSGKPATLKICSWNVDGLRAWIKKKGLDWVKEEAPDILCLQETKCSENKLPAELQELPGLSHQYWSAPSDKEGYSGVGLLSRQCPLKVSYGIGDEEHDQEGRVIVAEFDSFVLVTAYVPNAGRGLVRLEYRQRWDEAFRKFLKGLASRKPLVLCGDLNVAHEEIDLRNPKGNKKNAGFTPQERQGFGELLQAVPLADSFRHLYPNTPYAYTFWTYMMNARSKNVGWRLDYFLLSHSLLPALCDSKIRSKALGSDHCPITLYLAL

| SMILES | activity change, negative = inhibition [%] | Potency |
| --- | --- | --- |
| CCOCN(C(=O)Cn1c(C(C)O)nc2ccccc21)c1c(C)cccc1CC (stereo not drawn) | -11.3 | – |
| N#Cc1ccccc1CN1C(=O)S/C(=C/c2cccn2-c2cccc(C(=O)O)c2)C1=O | – | 14.1 µM (active) |
| O=C(NCc1ccccn1)c1ccc2nc(-c3ccco3)c(-c3ccco3)nc2c1 | – | 8.91 µM (active) |
| CC(C)(C)C(=O)OCc1nc(-c2ccc(O)c(O)c2)cs1 | – | 11.2 µM (active) |
| CC(=O)NS(=O)(=O)c1ccc(NC(=O)C2C3C=CC(C3)C2C(=O)O)cc1 (stereo not drawn) | -15.6 | – |
| COc1ccc(NC(=O)CSc2nc(NS(=O)(=O)c3ccc(C)cc3)cc(=O)[nH]2)cc1 | – | 39.8 µM (active) |

System: not listed separately
Test: qHTS Assay for Inhibitors of Fructose-1,6-bisphosphate Aldolase from Giardia Lamblia: Giardia lamblia growth inhibition (AID 2785); also: % is scaled to controls: 0 for no effect and ±100 for the full control effect; nearly all actives have a fitted effect of over 70% in size
Settings: Giardia lamblia trophozoite growth inhibition; series mostly up to 57.5 µM; activity change, negative = inhibition: at the top concentration
In short: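 G. lamblia WB trophozoites (100 cells/well) were grown with compound at 37C for 48 h in modified TYI-S-33 medium, pH 7.0. Growth was measured by ATPlite luminescence after 20 min at room temperature.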

| SMILES | activity change, negative = inhibition |
| --- | --- |
| C=C(C)CNC(=S)N/N=C/c1ccccc1OCC(=O)O | -11.7% |
| Cc1nc2ccc(NC(=S)N3CCC(C)CC3)cc2nc1C | -1.02% |
| Cc1cnc(NC(=O)c2ccccn2)s1 | -23.9% [at 10.4 µM] |
| O=c1nc(N/N=C/c2ccco2)cn[nH]1 | -5.51% |
| CC(=O)NC1CCN(CC(=O)Nc2nccs2)CC1 | -10.3% [at 10.4 µM] |

System: not listed separately
Test: qHTS Assay for Inhibitors of Fructose-1,6-bisphosphate Aldolase from Giardia Lamblia: Mammalian cellular toxicity (AID 2786);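 also: compound exposure lasted 48 h before reading; % is scaled to controls: 0 for no effect and ±100 for the full control effect; nearly all actives have a fitted effect of over 60% in size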
Settings: mammalian cell viability counter-screen; series mostly up to 57.5 µM; viability change, negative = toxicity: at the top concentration
In short: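 CHO cells seeded at 250 cells/well with pin-tool-added compound, incubated 48 h at 37 °C, 5% CO2. Viability read as ATP content by ATPlite luminescence after 20 min.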

| SMILES | viability change, negative = toxicity [%] |
| --- | --- |
| Cc1cccc(C)c1OCCN1CCOCC1 | 9.69 |
| Cc1csc(NC(=O)CN2CCCCCC2)n1 | -7.59 |
| C=C(C)CNC(=S)N/N=C/c1ccccc1OCC(=O)O | 21.4 |
| Cc1nc2ccc(NC(=S)N3CCC(C)CC3)cc2nc1C | -5.49 |
| CNC(=S)N/N=C/c1ccc(N2CCOCC2)s1 | -3.94 |
| COc1ccccc1CN1CCN(Cc2cc(OC)c(OC)cc2OC)CC1 | 3.82 |
| COc1ccc(C(=O)NC(=S)N2CCCCC2c2cccnc2)cc1OC (stereo not drawn) | 1.32 |
| O=C(O)Cn1c(Cc2ccccc2)nc2ccccc21 | -4.21 |
| CCN(CC(=O)NC(=O)NCc1ccccc1)Cc1nc2ccccc2c(=O)[nH]1 | -3.84 |
| COc1cc(CN2CCN(Cc3ccc(C)cc3)CC2)c([N+](=O)[O-])cc1OC | -16 |
| COCCN(C(=S)Nc1ccccc1OC)C1CCN(C(C)C)CC1 | 1.84 |
| O=C(Nc1nnc(-c2ccco2)o1)c1ccc(S(=O)(=O)N2CCOCC2)cc1 | 8.14 |
| CN1CCCc2cc(C#N)c(=O)[nH]c21 | -2.91 |
| Cc1cccc(-c2nnc(SCC(=O)O)n2Cc2ccccc2)c1 | 3.23 |
| COC(=O)CC1=NN(c2nc(C)cc(C)n2)C(=O)C1 | 1.41 |
| Cc1nnc(SCC2=C(C(=O)O)N3C(=O)C(NC(=O)Cn4nc(C)c(Cl)c4C)C3SC2)s1 (stereo not drawn) | 3.23 |
| O=C(Nc1ccccc1Cl)O/N=C(/c1ccccc1)c1ccccn1 | 0.929 |
| Cc1nc(N2CCOCC2)sc1C(=O)NN | -2.56 |
| Oc1[nH]c2ccc(Br)cc2c1N=Nc1nn[nH]n1 | -1.69 |

Target: Fructose-bisphosphate aldolase (Giardia intestinalis (strain ATCC 50803 / WB clone C6)) (UniProt A8B2U2)
Test: qHTS Assay for Inhibitors of Fructose-1,6-bisphosphate Aldolase from Giardia Lamblia: Primary screen confirmation (AID 2787);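 also: aldolase product measured through coupled diaphorase step turning resazurin into fluorescent resorufin; % is scaled to controls: 0 for no effect and ±100 for the full control effect; nearly all actives have a fitted effect of over 45% in size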
Settings: purified Giardia aldolase enzyme activity; series mostly up to 57.5 µM; activity change, negative = inhibition: at the top concentration
In short: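 FBPA (40 nM in enzyme reagent, with 30 uM ZnCl2) was preincubated 10 min at RT with compound up to 57.5 uM final. Substrate plus coupled detection system was then added, and fluorescence (525/598 nm) was read after 20 min at RT.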

Fructose-bisphosphate aldolase (Giardia intestinalis (strain ATCC 50803 / WB clone C6)), sequence (A8B2U2 whole entry, looked up): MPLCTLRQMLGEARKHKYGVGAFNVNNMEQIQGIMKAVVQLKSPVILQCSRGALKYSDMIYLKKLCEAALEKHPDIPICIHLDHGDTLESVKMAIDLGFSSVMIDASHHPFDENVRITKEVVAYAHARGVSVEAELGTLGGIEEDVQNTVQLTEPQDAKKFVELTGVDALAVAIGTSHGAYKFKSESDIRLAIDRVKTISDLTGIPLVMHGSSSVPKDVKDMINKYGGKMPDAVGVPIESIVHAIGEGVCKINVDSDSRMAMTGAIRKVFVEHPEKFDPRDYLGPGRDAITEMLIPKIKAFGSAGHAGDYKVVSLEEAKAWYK

| SMILES | activity change, negative = inhibition [%] |
| --- | --- |
| Cc1cccc(C)c1OCCN1CCOCC1 | 1.33 |
| O=C(NC(=S)Nc1ncccn1)c1ccccc1Br | -17.8 |
| C/C(=N\NC(N)=S)c1cccnc1 | 7.5 |
| CC1CCCN(S(=O)(=O)c2ccc(C(=O)Nc3nnc(-c4ccncc4)o3)cc2)C1 (stereo not drawn) | -0.279 |
| CCN(CC(=O)NC(=O)NCc1ccccc1)Cc1nc2ccccc2c(=O)[nH]1 | -0.575 |
| CN(C)CCOc1ccc(Cl)cc1C(C)(C)C | -11.7 |
| Cn1nnc(NC(=S)NC(=O)c2ccccc2)n1 | 1.95 |
| O=S(=O)(c1ccc(NC(=S)NN=C(C2CC2)C2CC2)cc1)N1CCOCC1 | 0.636 |
| Cc1nnc(SCC2=C(C(=O)O)N3C(=O)C(NC(=O)Cn4nc(C)c(Cl)c4C)C3SC2)s1 (stereo not drawn) | -5 |
| O=C(N/N=C/c1ccccn1)c1cccnc1 | 2.14 |
| C=CCNC(=S)/N=c1/ccccn1Cc1ccccc1 | 2.96 |
| Oc1[nH]c2ccc(Br)cc2c1N=Nc1nn[nH]n1 | 7.96 |
| CC(=O)NC1CCN(CC(=O)Nc2nccs2)CC1 | 1.61 |
| O=C1CCCN1CCCNC(=S)Nc1ccc(F)c(Cl)c1 | -3.47 |
| O=c1[nH]c(=S)[nH]c2[nH]c(=S)[nH]c12 | -17.2 |

Target: Fructose-bisphosphate aldolase A (Oryctolagus cuniculus) (UniProt P00883)
Test: qHTS Assay for Inhibitors of Fructose-1,6-bisphosphate Aldolase from Giardia Lamblia: Rabbit FBPA Selectivity (AID 2794); also: % is scaled to controls: 0 for no effect and ±100 for the full control effect; nearly all actives have a fitted effect of over 60% in size
Settings: Rabbit muscle FBPA enzyme inhibition, selectivity counter-screen; series mostly up to 57.5 µM; activity, negative = inhibition: at the top concentration
In short: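 AmpLite Red readout, ex/em 525/598 nm. Rabbit FBPA, GAP-linked coupling enzymes; 10 min cpd preincubation, then 20 min after substrate, both RT. Concentration-response up to 57.5 uM final.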

Fructose-bisphosphate aldolase A (Oryctolagus cuniculus), sequence (P00883 whole entry, looked up): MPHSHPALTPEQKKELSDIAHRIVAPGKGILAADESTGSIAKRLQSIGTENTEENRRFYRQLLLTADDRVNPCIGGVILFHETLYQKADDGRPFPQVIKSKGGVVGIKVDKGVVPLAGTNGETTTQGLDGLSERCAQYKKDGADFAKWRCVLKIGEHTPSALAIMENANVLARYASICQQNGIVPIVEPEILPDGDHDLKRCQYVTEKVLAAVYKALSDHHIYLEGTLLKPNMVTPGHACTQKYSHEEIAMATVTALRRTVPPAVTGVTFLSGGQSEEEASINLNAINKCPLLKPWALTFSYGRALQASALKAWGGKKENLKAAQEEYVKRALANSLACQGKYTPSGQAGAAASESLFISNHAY

| SMILES | activity, negative = inhibition [%] |
| --- | --- |
| C=C(C)CNC(=S)N/N=C/c1ccccc1OCC(=O)O | 17 |
| Cc1nc2ccc(NC(=S)N3CCC(C)CC3)cc2nc1C | -17.9 |
| Cc1cnc(NC(=O)c2ccccn2)s1 | -1.75 |
| C/C(=N\NC(N)=S)c1cccnc1 | 6.15 |
| CN(C)CCOc1ccc(Cl)cc1C(C)(C)C | -10.1 |
| CN1CCCc2cc(C#N)c(=O)[nH]c21 | -18.5 |
| COC(=O)CC1=NN(c2nc(C)cc(C)n2)C(=O)C1 | -3.84 |

System: not listed separately
Test: qHTS Assay for Inhibitors of Fructose-1,6-bisphosphate Aldolase from Giardia Lamblia: Coupling assay counterscreen confirmation (AID 2795); also: % is scaled to controls: 0 for no effect and ±100 for the full control effect; nearly all actives have a fitted effect of over 55% in size
Settings: GAPDH coupling enzyme counterscreen, biochemical; series mostly up to 57.5 µM; activity change, negative = inhibition: at the top concentration
In short: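 Setup: coupling enzyme reagent, compound pin-transferred to up to 57.5 uM final. Incubation: 10 min RT, then substrate + AmpLite Red for 20 min RT. Detection: fluorescence 525/598 nm.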

| SMILES | activity change, negative = inhibition [%] |
| --- | --- |
| Cc1csc(NC(=O)CN2CCCCCC2)n1 | 6.29 |
| C=C(C)CNC(=S)N/N=C/c1ccccc1OCC(=O)O | 3.6 |
| Cc1nc2ccc(NC(=S)N3CCC(C)CC3)cc2nc1C | -26.3 |
| COc1ccccc1CN1CCN(Cc2cc(OC)c(OC)cc2OC)CC1 | 1.99 |
| C/C(=N\NC(N)=S)c1cccnc1 | 9.02 |
| O=C(O)Cn1c(Cc2ccccc2)nc2ccccc21 | 3.77 |
| Cn1nnc(NC(=S)NC(=O)c2ccccc2)n1 | -0.91 |
| CN1CCCc2cc(C#N)c(=O)[nH]c21 | -17 |
| Cc1nc(N2CCOCC2)sc1C(=O)NN | -22.9 |
| O=C(N/N=C/c1ccccn1)c1cccnc1 | -10.9 |
| C=CCNC(=S)/N=c1/ccccn1Cc1ccccc1 | 4.2 |
| CC(=O)NC1CCN(CC(=O)Nc2nccs2)CC1 | 4.24 |
| O=C1CCCN1CCCNC(=S)Nc1ccc(F)c(Cl)c1 | 4.58 |
